Measurements published in ChEMBL document CHEMBL3988442, “University of Dundee, Small-Polar-MMV Screening Library” (2021).
The whole screen tested about 69,000 compounds, of which about 950 (1.4%) showed an effect of 50% or more. The entries come from a sample that favours strong results as a whole.

tested on: Mycobacterium tuberculosis; assay: Cornell M. t heat shock assay; format: functional, organism-based; design: dose or concentration left out as unconfirmed; note: in the data most compounds retested in dose-response had high values

| Structure (SMILES) | Percent Effect [%] |
| --- | --- |
| COc1ccc(-c2n[nH]cc2CNC2CCN(C3CC3)CC2)cc1.Cl | -33.63 |
| O=C(NCc1ccccn1)c1cncc(C2CCCN2)n1 (stereo not given) | 2.609 |
| CCn1c(CN(C)Cc2csc(C)n2)nc2cc(F)ccc21 | 69.38 |
| CCCc1cc(=O)n(CC(=O)NC(C)C)c(-n2nc(C)cc2C)n1 | 96.11 |
| COc1cc(C)cc(C(C(=O)O)N(C)Cc2ccon2)c1OC (stereo not given) | 14.77 |
| O=C(O)C(F)(F)F.c1ccn(Cc2nnc3n2CCCN(Cc2ccoc2)C3)c1 | -15.36 |
| O=C(NCCc1ccccn1)C1(n2cnnn2)CCCCC1 | -1.374 |
| O[C@@H]1CN(Cc2cc(Cl)cc3cccnc23)C[C@@H]1O | -38.19 |
| COc1ccc(OCCN2CCC(N3CCNC3=O)CC2)cc1 | 47.29 |
| O=C(NC[C@H]1OC[C@@H]2CN(Cc3ccco3)CC[C@@H]21)c1cccnc1.O=C(O)C(F)(F)F.O=C(O)C(F)(F)F | -10.25 |
| COCC1CN(c2ccc(C)nn2)Cc2cnn(C)c21.O=C(O)C(F)(F)F.O=C(O)C(F)(F)F (stereo not given) | 33.23 |
| CCOC(=O)NCc1nn(CCN2CCCC2)c(=O)c2ccccc12 | 74.86 |
| COc1cc(C(=O)NS(=O)(=O)c2cccc(C#N)c2)cc(Cl)c1OC | -1.963 |
| Cl.O=c1c2sccc2nc2n1CCN(Cc1ccccc1C(F)(F)F)CC2 | 24 |
| COC(=O)c1cccc(CN(C)C(C)c2ccccn2)c1 (stereo not given) | -7.966 |
| CCN(Cc1noc(C)n1)C(=O)CCn1c(C)cc2ccccc21 | 72.72 |
| Cc1cnn(CC2CN(Cc3nc(-c4ccoc4)no3)CCO2)c1 (stereo not given) | 8.998 |
| CO[C@H]1CN(C(=O)c2ccccn2)[C@@H]2CCCO[C@H]12.O=C(O)C(F)(F)F | 0.07759 |
| O=C(O)C(F)(F)F.O=C(O)C(F)(F)F.O=C1C[C@H]2[C@@H](CCN2C(=O)Cc2ccsc2)N1Cc1cccnc1 | -3.092 |
| CC1CN(CC(=O)N2CCCC2)CCN1c1ccc2nncn2n1 (stereo not given) | 15.46 |
| CNC(=O)CNCc1c[nH]nc1-c1cc2ccccc2o1.Cl | 4.817 |
| Cc1csc2ncc(-c3ccnc(N4CCC[C@@H]4CO)n3)c(=O)n12 | -11.68 |
| COCCC(=O)N1CCC(c2cncc(Oc3cccnc3)n2)CC1 | 51.38 |

| Structure (SMILES) | Percent Effect [%] |
| --- | --- |
| O=C(O)C(F)(F)F.O=C(c1ccncc1F)N1CC[C@@H]2OC(COCC3CC3)CC[C@@H]21 (stereo not given in full) | -24.6 |
| CNC[C@H]1CC[C@H](c2cc(CN(C)S(=O)(=O)N(C)C)n(C)n2)CC1.Cl | -16.56 |
| COC(=O)c1ccc(CN[C@@H]2COC[C@H]2Cc2cc(C)no2)cc1.O=C(O)CC(O)(CC(=O)O)C(=O)O | -21.34 |
| Cc1cc(C)n(CC2CCCN2Cc2nc(N)c3ccccc3n2)n1 (stereo not given) | 96.02 |
| CC(C)(C)c1nc(CN2CCCC2c2nnc3ccccn23)no1 (stereo not given) | 0.5342 |
| CCOCC(=O)NCCCn1ccnc1-c1ccccc1 | 0.7963 |
| COCCN(CCOC)Cc1nc2c(cnn2C)c(=O)[nH]1 | -10.64 |
| CCN1CC2(CCOCC2)c2cc(NS(=O)(=O)CC)ccc21.O=C(O)C(F)(F)F | 51.54 |
| CS(=O)(=O)N1CCN(c2ccc3ccc(C(=O)NC4CC4)cn23)CC1 | 20.39 |
| Cc1cnccc1-c1cnn(CCNC(=O)c2ccncc2)c1C1CC1.Cl | -0.5476 |
| c1ccc(CN2C[C@H]3CC[C@@H]2CN(Cc2nnc(C4CC4)o2)C3)cc1 | -5.775 |
| Cc1nc(C2CCNC2)nc2c1CCC(=O)N2C.Cl (stereo not given) | 7.271 |
| COCc1nn(C(C)C)c2c1CCN(Cc1nccs1)C2.O=C(O)C(F)(F)F | -16.62 |
| CC(=O)N1CCN(c2ccc3ccc(C(=O)NC4CCCC4)cn23)CC1 | 69.47 |
| CC(C)NC(=O)N1CCC2(CCC(=O)N2CCN2CCCC2)CC1.O=C(O)C(F)(F)F | -7.519 |
| Cc1nc(CN2CCOC(Cn3cccn3)C2)no1 (stereo not given) | -15.93 |
| COc1ccc(C(C)NCc2ccsc2)cc1Cn1cccn1 (stereo not given) | -10.38 |
| COc1cc(C)sc1C(=O)NCCC(=O)N(C)c1ccccc1 | 0.1249 |
| CC(C)N(CCNc1nc(C2CCCC2)nc2c1cnn2C)C(C)C | 102.6 |
| O=C(NCCc1c[nH]c2ccc(F)cc12)C1(n2cnnn2)CCCCC1 | 102.2 |
| Cc1noc(C)c1CN1C(=O)[C@H]2CC[C@@H]1CN(C(=O)c1cscn1)C2 | 9.12 |
| O=C(O)C(F)(F)F.O=C(c1ncccn1)N1CCC2(CC1)COC(COc1ccccn1)C2 (stereo not given) | -42.8 |
| CCCNC(c1cccnc1)c1ccc(F)c(C)c1.Cl.Cl (stereo not given) | -18.54 |

| Structure (SMILES) | Percent Effect [%] |
| --- | --- |
| CO[C@H]1CCN(Cc2cccs2)[C@@H]2CN(Cc3ccncc3)C[C@H]12.O=C(O)C(F)(F)F.O=C(O)C(F)(F)F.O=C(O)C(F)(F)F | 0.7697 |
| COCCNC(=O)[C@H]1CN(Cc2sccc2C)C[C@H]2OCC[C@@H]12.O=C(O)C(F)(F)F | -45.09 |
| CC(C)(C)c1n[nH]cc1CNC1CCC(C(F)(F)F)CC1.Cl (stereo not given) | -43.27 |
| CC(=O)N1CCC2(CC1)CN(C(=O)[C@@H]1CSCN1)c1ccc(Cl)cc12.O=C(O)C(F)(F)F | 52.14 |
| Cl.Cl.Clc1cccc(C[C@@H]2NCCC[C@@H]2Nc2ccccc2)c1 | 104.8 |
| CN(C)c1ncc(-c2cc(C(=O)NCCO)n(CC3CC3)c2)cn1.O=C(O)C(F)(F)F | -4.821 |
| Cc1ccn(-c2ccccc2NCc2ccccn2)n1 | 31.75 |
| Cc1nccc(-c2cccc(-c3ccn(CC4CCNC4)n3)c2)n1 (stereo not given) | -11.22 |
| CN1CCN(C(=O)Cn2nc(C(F)(F)F)c(Br)c2C2CC2)CC1 | 82.35 |
| COCCNC(=O)c1cn(C(C)(C)C)c2ncccc12 | 84.66 |
| Fc1ccc(F)c(CN2CCC(c3n[nH]c4ncccc34)CC2)c1.O=C(O)CC(O)(CC(=O)O)C(=O)O | -14.52 |
| COCc1nc2cc(NCc3ccc(C)o3)ccc2o1 | 60.09 |
| Cc1nc(-c2cc(Cl)cc3c2OC(CN)C3)c[nH]1 (stereo not given) | 52.4 |
| Cc1cnccc1-c1cnn(CCNC(=O)c2cccnc2)c1C1CC1.Cl | -20.8 |
| Cl.Fc1cccc(F)c1Cn1c(C2CCNCC2)cc2cccnc21 | -5.947 |
| CCN1CCC2(C=C(C(=O)NC3CC3)c3ccccc32)CC1.O=C(O)C(F)(F)F | -9.893 |
| O=C(O)C(F)(F)F.O=C(O)C(F)(F)F.O=C(O)C(F)(F)F.O=C1C[C@H]2[C@@H](CCN2Cc2ccccn2)N1Cc1cccnc1 | -6.498 |
| Cc1nc(Nc2nncs2)cc(C2CCCN2C)n1 (stereo not given) | -13.41 |
| O=C(NCCc1cccs1)[C@H]1CO[C@H]2CCNC[C@H]2C1.O=C(O)C(F)(F)F | 0.5431 |
| O=C(O)C(F)(F)F.O=C1CC[C@H]2[C@@H](CCN2Cc2ccco2)N1 | 9.652 |
| O=C1CSc2ccccc2N1CC(=O)N1CCCCC1c1nccs1 (stereo not given) | 95.25 |
| COc1nc2cc(C)ccc2cc1CN(C)Cc1cc(C)[nH]n1.O=C(O)CC(O)(CC(=O)O)C(=O)O | -1.641 |
| Cc1cccnc1CN(C)C(C(=O)O)c1ccc(-c2ccn[nH]2)cc1 (stereo not given) | 46.05 |

| Structure (SMILES) | Percent Effect [%] |
| --- | --- |
| CN(C)C[C@@H]1CN(C2CCN(c3ccccc3Cl)CC2)C[C@@H]1CO | -0.06241 |
| CN(C)CCN1CC[C@@H]2O[C@@H](COCC(=O)N3CCCC3)CC[C@@H]21.O=C(O)C(F)(F)F.O=C(O)C(F)(F)F | -33.31 |
| O=C(CCc1ccccc1)C1CCCN(Cc2cncn2C2CC2)C1 (stereo not given) | 5.776 |
| O=C1CN(Cc2nnc(-c3ccccc3Br)o2)CCN1 | 14.67 |
| Cc1nc2c(c(N3CCN(c4ncccc4C(N)=O)CC3)n1)CCNC2 | 6.854 |
| Cc1cnn(CC(C)NCc2csc(-c3cccs3)n2)c1 (stereo not given) | 37.01 |
| O=C(NCc1ccccn1)[C@]12COC[C@H]1CN(Cc1cccnc1)C2.O=C(O)C(F)(F)F.O=C(O)C(F)(F)F.O=C(O)C(F)(F)F | -8.191 |
| CCCc1nc(NCCCO)c2c(n1)c(C)nn2CC | 24.94 |
| Cc1ccc(CN2CCC3(CC2)CN(c2cnn(C)c2)C(=O)CO3)o1.O=C(O)C(F)(F)F | -7.35 |
| COc1cccc(CNCCNS(=O)(=O)Cc2ccccc2)c1 | -28.9 |
| COCCN1C(=O)C2(CCN(CC3CC3)CC2)c2ccccc21.O=C(O)C(F)(F)F | 22.29 |
| NCCc1nc(N(Cc2nccs2)C2CC2)c2ccccc2n1 | -17.4 |
| Cl.O=C(c1ccccc1Cl)N1CCN(CCc2ccccn2)CC1 | -2.792 |
| c1sc(C2CCCC2)nc1CN1CCn2c(nnc2C2CC2)C1 | 55.31 |
| Cc1nc(CN(C)C2CCN(Cc3cccc4cccnc34)C2)no1 (stereo not given) | 19.87 |
| CC(C)n1cc(N2Cc3nc(N4CCOCC4)ncc3C2=O)cn1 | -21.77 |
| CC(C)N(C)Cc1cnc2n1CCN(Cc1ccco1)C2.O=C(O)C(F)(F)F.O=C(O)C(F)(F)F | -12.15 |
| CO[C@H]1C[C@@H]2CN(C(=O)c3cc4ccc(F)cc4[nH]3)C[C@@H]2C1 | 35.64 |
| COc1cc(C(=O)Nc2nc(C)no2)ccc1OC(F)F | 79.09 |
| COc1cccc(COCC(O)CN(C)c2ccc(C)cc2C)c1 (stereo not given) | -34.76 |
| Cc1noc(C)c1CN1CC[C@H]2OCC[C@@]2(C(=O)N(C)C)C1.O=C(O)C(F)(F)F | -9.212 |
